“And” between values parts separate entries of the source, which are not always exact repeats. Equal entries are not always repeated. Values without a mark were called inactive. Results filed as inconclusive are left out. Entries that show only a call come without a potency. The source made the active and inactive calls. Unless noted, the call rests on the fitted dose curve; in most records, active means well fitted curve in the direction sought with a large enough effect in the repeat runs; inconclusive means weak or mixed curves; inactive means no such curve, though single readings can be large; an effect the other way counts as inactive or inconclusive.
What was measured:
[1] = qHTS assay to identify small molecule agonists of H2AX (AID 1224845; active means well fitted activation curve with a large enough effect in the signal ratio in the repeat runs, not every such curve was filed as active; the % refers to the signal ratio; further: potency means the concentration at half of the fitted maximal effect)
Summary of the method: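 Phospho-H2AX Ser139 measured by HTRF (ex 320 nm; em 665 and 620 nm) after 24 hr antibody incubation. Compounds, 15 concentrations, 0.76% DMSO, were applied to CHO-K1 cells for 3hr at 37C before lysis.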

[2] = qHTS assay to identify small molecule agonists of H2AX - cell viability counter screen (AID 1224847; calls by dose curve; further: nearly all actives have a fitted effect of over 30% in size; further: potency means the concentration at half of the fitted maximal effect)
Summary of the method: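 Compounds tested at 15 concentrations were incubated 3 hr at 37C with wild-type CHO-K1 cells; cellular ATP-based luminescence (CellTiter-Glo) indicated viability.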

[3] = qHTS assay to identify small molecule agonists of the estrogen related receptor (ERR) signaling pathway from Tox21 library (AID 1224849; calls by dose curve; further: nearly all actives have a fitted effect of over 15% in size); settings: ERR reporter cell line, ONE-Glo luciferase, 18 h; at 92.4 µM (top of the series) unless noted
Summary of the method: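 Reporter cells (ERR, NTP source) treated with Tox21 10K compounds 18 h, 37 C. Readout: ONE-Glo luminescence, 30 min RT.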

[4] = A CellTox Green Cytotoxicity Assay to monitor cytotoxicity in HEK293 cells - 0 hour (AID 1224869); further: nearly all actives have a fitted effect of over 50% in size; further: potency means the concentration at half of the fitted maximal effect
Summary of the method: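 Homogeneous no-lysis format: HEK293 cell suspension mixed with CellTox Green reagent, seeded, incubated 5 h at 37 C/5% CO2, then dosed by pintool with compound in DMSO.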

[5] = qHTS RealTime-Glo MT Cell Viability Assay in HepG2 cells - 24 hour (AID 1224867); further: nearly all actives have a fitted effect of over 50% in size; further: potency means the concentration at half of the fitted maximal effect
Summary of the method: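 Viability was tracked continuously by NanoLuc luminescence from prosubstrate reduced by living HepG2 cells, at successive time points over 40 h of compound exposure. Cells with reagent were preincubated 5 h at 37 °C before compound addition.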

[6] = qHTS RealTime-Glo MT Cell Viability Assay in HEK293 cells - 32 hour (AID 1224868); further: nearly all actives have a fitted effect of over 50% in size; further: potency means the concentration at half of the fitted maximal effect
Summary of the method: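 Viability tracked continuously by luminescence as live cells reduce a prosubstrate for NanoLuc; HEK293 cells preincubated 5 h, compound-treated at 37 C, and read at 0, 8, 16, 24, 32 and 40 h.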

[7] = qHTS RealTime-Glo MT Cell Viability Assay in HepG2 cells - 40 hour (AID 1224870); further: nearly all actives have a fitted effect of over 50% in size; further: potency means the concentration at half of the fitted maximal effect
Summary of the method: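 Real-time viability: cells seeded at 600 per well together with NanoLuc and cell-permeant prosubstrate, compounds added after 5 h incubation. Luminescence tracked at 0, 8, 16, 24, 32 and 40 h of exposure.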

[8] = qHTS assay to identify small molecule antagonists of the estrogen related receptor (ERR) signaling pathway from Tox21 library (AID 1224848); further: nearly all actives have a fitted effect of over 50% in size; further: potency means the concentration at half of the fitted maximal effect
Summary of the method: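 Luciferase luminescence (ONE-Glo, 30 min room temperature) was the read-out. Cells of the NTP-supplied ERR line, 2,000 per well, were given 6 h at 37 C before compound addition in DMSO and 18 h exposure at 37 C.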

[9] = qHTS assay to identify small molecule agonists of the hypoxia (HIF-1) signaling pathway (AID 1224846; active means well fitted activation curve with a large enough effect in the signal ratio in the repeat runs, not every such curve was filed as active; the % refers to the signal ratio; further: potency means the concentration at half of the fitted maximal effect)
Summary of the method: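 In ME-180 cells bearing an HRE-bla construct, 17 h treatment with DMSO-dissolved compounds at 37C was followed by CCF4-AM loading to quantify reporter induction.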

Structure (SMILES)	Potency [1]	Potency [2]	activity change, positive = activation [3]	Potency [4]	Potency [5]	Potency [6]	Potency [7]	Potency [8]	Potency [9]
C[C@@H]1C[C@H]2[C@@H]3CCC4=CC(=O)C=C[C@]4(C)[C@@]3(Cl)[C@@H](O)C[C@]2(C)[C@@]1(OC(=O)c1ccco1)C(=O)CCl	inactive	inactive	-51.1% [at 42.5 µM]	inactive	–	–	–	–	–
CC(C)(C)c1ccc(C(=O)CCCN2CCC(OC(c3ccccc3)c3ccccc3)CC2)cc1	inactive	55.2 µM (active)	–	–	21.3 µM (active)	9.52 µM (active)	19 µM (active)	–	–
Nc1ccc2c3c(cccc13)-c1ccccc1-2	inactive	inactive	–	22.1 µM (active)	inactive	24.8 µM (active)	inactive	–	–
CCOC(=O)O[C@]1(C(=O)OCCl)CC[C@H]2[C@@H]3CCC4=CC(=O)C=C[C@]4(C)[C@H]3[C@@H](O)C[C@@]21C	inactive	–	–	inactive	–	–	–	–	–
O=c1cccccc1O	40.9 µM (active)	inactive	–	inactive	inactive	–	inactive	–	–
O=C(NOCC1CC1)c1ccc(F)c(F)c1Nc1ccc(I)cc1Cl	inactive	–	-59% [at 42.5 µM]	inactive	–	–	0.535 µM (active)	11.9 µM (active)	–
C=CC(=O)OCC(CO)(COC(=O)C=C)COC(=O)C=C	14.2 µM (active)	inactive	-68.9% and -80.3%	inactive	11 µM (active) and 12.3 µM (active)	3.48 µM (active)	12.3 µM (active) and 19.5 µM (active)	8.66 µM (active) and 13.7 µM (active)	–
CSc1ccc(C(=O)c2[nH]c(=O)[nH]c2C)cc1	inactive	inactive	–	inactive	inactive	inactive	inactive	–	–
CC(C)=CCOc1ccc(/C=C/C(=O)c2ccc(OCC=C(C)C)cc2OCC(=O)O)cc1	inactive	inactive	-23.7% [at 42.5 µM]	inactive	inactive	inactive	–	–	–
C=C(C)C(=O)OCC(O)COc1ccc(C(C)(C)c2ccc(OCC(O)COC(=O)C(=C)C)cc2)cc1 (stereo not given)	inactive	–	-80.3%	inactive	19.5 µM (active)	12.3 µM (active)	–	–	–
Clc1ccc2cc3ccccc3cc2c1	–	inactive	8.76%	inactive	inactive	–	inactive	inactive	30.9 µM (active)
Oc1cccc2cc3cccc(O)c3c(O)c12	inactive	inactive	–	inactive	inactive	inactive	inactive	–	–
Cc1cc(C2CCCCC2)n(O)c(=O)c1	9.82 µM (active)	inactive	–	inactive	inactive	1.69 µM (active)	inactive	–	–
Cc1cc2c(cc1C(F)(F)F)N(C(=O)Nc1ccc(Oc3cccnc3C)nc1)CC2	–	45.7 µM (active)	–	inactive	inactive	4.97 µM (active)	inactive	4.93 µM (active)	inactive
CCOc1ccc2nc3cc(N)ccc3c(N)c2c1	inactive	inactive	–	inactive	10.7 µM (active)	15.1 µM (active)	8.49 µM (active)	–	–
CC(C)(C)NC(=O)[C@@H]1C[C@@H]2CCCC[C@@H]2CN1C[C@@H](O)[C@H](Cc1ccccc1)NC(=O)[C@H](CC(N)=O)NC(=O)c1ccc2ccccc2n1	51.2 µM (active)	–	-72.5%	inactive	55.7 µM (active)	19.7 µM (active)	–	–	–
O=Cc1cc(O)ccc1Br	inactive	–	–	inactive	inactive	–	inactive	–	–
CSc1ccc2c(c1)C(N1CCN(C)CC1)Cc1ccccc1S2 (stereo not given)	–	–	–	inactive	23.9 µM (active)	–	–	–	–
CCOC(=O)c1nc(C(Cl)(Cl)Cl)n(-c2ccc(Cl)cc2Cl)n1	–	–	-43.4%	inactive	–	inactive	inactive	–	inactive
CCCCCCCCCCCC[N+](C)(C)CCCCCCCCCCCC	–	28.4 µM (active)	–	inactive	7.76 µM (active)	–	–	13.7 µM (active)	–
CCCCc1oc2ccc(NS(C)(=O)=O)cc2c1C(=O)c1ccc(OCCCN(CCCC)CCCC)cc1	–	43.8 µM (active)	-64.5% [at 42.5 µM]	inactive	9.52 µM (active)	–	9.52 µM (active)	16.8 µM (active)	–
Fc1ccc(C(c2ccc(F)cc2)N2CCN(C/C=C/c3ccccc3)CC2)cc1	–	–	-51.3% [at 42.5 µM]	inactive	–	21.3 µM (active)	inactive	23.7 µM (active)	–
CC1=C(C(=O)OC(C)C)C(c2cccc([N+](=O)[O-])c2)C(C(=O)OC2CN(C(c3ccccc3)c3ccccc3)C2)=C(N)N1 (stereo not given)	–	55.2 µM (active)	–	inactive	21.3 µM (active)	–	23.9 µM (active)	26.6 µM (active)	–
CCCCCCCCCCn1cc[n+](CCCCCCCCCC)c1C	–	10.1 µM (active)	–	inactive	19.5 µM (active)	–	19.5 µM (active)	2.17 µM (active)	–
COc1cccc2c1C(=O)c1c(O)c3c(c(O)c1C2=O)C[C@@](O)(C(=O)CO)C[C@@H]3O[C@H]1C[C@H](N)[C@H](O[C@@H]2CCCCO2)[C@H](C)O1	–	–	-55.4% [at 42.5 µM]	inactive	2.13 µM (active)	0.239 µM (active)	1.9 µM (active)	4.22 µM (active)	–
CNc1ccc(O)cc1	–	101 µM (active)	-69.6%	inactive	–	12.3 µM (active)	–	–	–
O=C(c1ccc(F)cc1)C1CCN(CCn2c(=O)[nH]c3ccccc3c2=O)CC1	–	inactive	-25.2% [at 42.5 µM]	inactive	inactive	–	–	–	–

Structure (SMILES)	Potency [1]	Potency [2]	activity change, positive = activation [3]	Potency [4]	Potency [5]	Potency [6]	Potency [7]	Potency [8]	Potency [9]
O=C(OCC1CO1)C1CCCCC1C(=O)OCC1CO1 (stereo not given)	–	inactive	-46.8%	inactive	inactive	–	inactive	–	–
CCCC(=O)OC[C@@H](OC(=O)CCC)[C@@H](OC(=O)CCC)[C@H](Cn1c2nc(=O)[nH]c(=O)c-2nc2cc(C)c(C)cc21)OC(=O)CCC	–	inactive	-44.5% [at 42.5 µM]	19 µM (active)	–	–	inactive	29.8 µM (active)	–
NNc1nc(-c2ccccc2)cs1	–	–	-30.7%	inactive	inactive	–	inactive	–	–
CCCCCCCCCCCCCC[P+](CCCC)(CCCC)CCCC (tested in a mixture with another compound)	–	3.6 µM (active)	–	inactive	19.6 µM (active)	0.553 µM (active)	19.6 µM (active)	–	–
CN1CCN(CCC(=O)N2c3ccccc3Sc3ccc(C(F)(F)F)cc32)CC1	–	–	-67.1% [at 42.5 µM]	inactive	23.9 µM (active)	–	–	–	inactive
CC(=O)S[C@@H]1CC2=CC(=O)CC[C@]2(C)[C@H]2CC[C@@]3(C)[C@@H](CC[C@@]34CCC(=O)O4)[C@H]12	–	inactive	–	inactive	–	–	inactive	–	inactive
O=c1c(-c2ccccc2)c1-c1ccccc1	–	–	-61.4% [at 42.5 µM]	inactive	16.9 µM (active)	13.4 µM (active)	15.1 µM (active)	8.41 µM (active)	–
O=C1Cc2cc(CCN3CCN(c4nsc5ccccc45)CC3)c(Cl)cc2N1	–	–	-35.7% [at 42.5 µM]	inactive	–	–	inactive	26.6 µM (active)	–
O=c1cc(-c2ccc(O)cc2)oc2cc(O)cc(O)c12	–	–	–	inactive	inactive	–	inactive	–	–
O=C(O)c1cc(O)c2c(c1)C(=O)c1cccc(O)c1C2=O	–	inactive	–	inactive	inactive	inactive	inactive	–	–
O=C(N/N=C/c1ccccc1O)c1ccncc1	–	–	–	inactive	inactive	–	inactive	11.9 µM (active)	–
[Cl][Au]([Cl])[Cl]	–	inactive	-67.4%	inactive	9.77 µM (active)	–	8.71 µM (active)	3.06 µM (active)	–
CCC(Cl)C(Cl)C(Cl)CC(Cl)C(Cl)C(C)Cl (stereo not given)	–	–	–	inactive	inactive	inactive	inactive	–	inactive
O=C1c2c(O)ccc(Nc3ccc(CCO)cc3)c2C(=O)c2c([N+](=O)[O-])ccc(O)c21	–	–	–	inactive	–	–	inactive	–	–
OCCN(CCO)c1nc(N2CCCCC2)c2nc(N(CCO)CCO)nc(N3CCCCC3)c2n1	–	inactive	–	21.3 µM (active)	inactive	26.8 µM (active)	inactive	–	–
CC1=C(/C=C/C(C)=C/C=C/C(C)=C/C=O)C(C)(C)CCC1	–	–	–	inactive	54.6 µM (active)	19.4 µM (active)	–	–	–
C=CC(=O)OCC(CO)(COCC(COC(=O)C=C)(COC(=O)C=C)COC(=O)C=C)COC(=O)C=C	–	–	–	inactive	4.31 µM (active)	–	4.31 µM (active)	–	–
CC[C@@]1(O)C(=O)OCc2c1cc1n(c2=O)Cc2c-1nc1ccccc1c2/C=N/OC(C)(C)C	–	–	-54.3% [at 42.5 µM]	inactive	–	0.0239 µM (active)	1.07 µM (active)	0.0596 µM (active)	–
O=S1(=O)CC(Cl)(Cl)C(Cl)(Cl)C1	–	25.3 µM (active)	-79.8%	inactive	6.92 µM (active)	–	6.16 µM (active)	15.4 µM (active)	–
NNc1nc(-c2ccc([N+](=O)[O-])cc2)cs1	–	–	-52.6%	inactive	–	24.5 µM (active)	–	27.3 µM (active)	–
Cc1[nH]nc2c1N=C(c1ccccc1Cl)c1cc([N+](=O)[O-])ccc1N2	–	80 µM (active)	–	inactive	inactive	–	inactive	–	–
S=c1[nH]c2ccccc2s1	–	–	-59.1%	inactive	inactive	inactive	inactive	54.5 µM (active)	inactive
CCCCN(CCCC)c1ccc(C(=O)c2ccccc2C(=O)O)c(O)c1	–	–	-39.4%	inactive	inactive	inactive	inactive	55 µM (active)	–
CN1CCC(Nc2ncc3ncnc(Nc4ccc(F)c(Cl)c4)c3n2)CC1	–	–	-30.3% [at 42.5 µM]	inactive	–	10.7 µM (active)	–	–	8.49 µM (active)
CCC(C)Nc1ccc(NC(C)CC)cc1 (stereo not given)	–	23 µM (active)	-80.2%	inactive	17.7 µM (active)	4.45 µM (active)	17.7 µM (active)	6.23 µM (active)	–
CCc1oc2ccccc2c1C(=O)c1cc(Br)c(O)c(Br)c1	–	–	–	inactive	inactive	–	–	–	–
Nc1ccccc1O	–	inactive	–	inactive	inactive	–	–	–	–
